In PubChem BioAssay (Tox21):
Records with an inconclusive call do not appear. Calls of active or inactive are those of the source. Unless noted, the call rests on the fitted dose curve; in most records, active means well fitted curve in the direction sought with a large enough effect in the repeat runs; inconclusive means weak or mixed curves; inactive means no such curve, though single readings can be large; an effect the other way counts as inactive or inconclusive.

Tests used:
[1] = qHTS assay to identify small molecule agonists of the vitamin D receptor (VDR) signaling pathway - cell viability counter screen (AID 743224); further: nearly all actives have a fitted effect of over 50% in size; further: potency means the concentration at half of the fitted maximal effect
Outline: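 VDR-bla cells were preincubated 4 h at 37C/5% CO2, then exposed to compounds for 16 h. After the 2 h room-temperature bla FRET read, CellTiter-Glo was added to the same wells and luminescence read after 30 min.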

[2] = qHTS assay to identify small molecule antagonists of the vitamin D receptor (VDR) signaling pathway - cell viability counter screen (AID 743225); further: nearly all actives have a fitted effect of over 50% in size
Outline: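 VDR-bla HEK 293T cells, 4 h pre-incubation at 37C, then compound plus 1-alpha,25-dihydroxyvitamin D3 (3 nM final) for 16 h. After the beta-lactamase FRET read, CellTiter-Glo was added to the same wells; luminescence after 30 min at room temperature.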

[3] = qHTS assay to identify small molecule agonists of the NFkB signaling pathway (AID 1159509; active means well fitted curve in the direction sought with a large enough effect in the signal ratio in the repeat runs, not every such curve was filed as active; the % refers to the signal ratio; further: series mostly up to about 61 µM)
Outline: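 ME-180 NFkB-bla, 2,000 cells/well, overnight plating; cpd pinned in DMSO, 5 h 37 C; B/G FRET substrate 1.5 h RT; ex 405, em 460/530 nm.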

[4] = qHTS assay to identify small molecule agonists of the endoplasmic reticulum stress response signaling pathway (AID 1159516; active means well fitted activation curve with a large enough effect in the signal ratio in the repeat runs, not every such curve was filed as active; the % refers to the signal ratio)
Outline: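 CellSensor ESRE-bla HeLa cells, carrying a beta-lactamase reporter driven by the ER stress response element, were plated overnight and exposed to compounds for 5 hr at 37 C. Reporter activity was read as FRET substrate fluorescence after 2 hr at room temperature.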

[5] = qHTS assay to identify small molecule agonists of the endoplasmic reticulum stress response signaling pathway - cell viability counter screen (AID 1159517; calls by dose curve; further: nearly all actives have a fitted effect of over 50% in size; further: potency means the concentration at half of the fitted maximal effect)
Outline: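 HeLa cells carrying an ESRE-driven beta-lactamase reporter receive compound for 5 hr at 37 C. Cell viability is then gauged with CellTiter-Glo by luminescence, 30 min at room temperature.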

[6] = qHTS assay to identify small molecule antagonists of the retinoid-related orphan receptor gamma (ROR-gamma) signaling pathway - cell viability counter screen (AID 1159520); further: nearly all actives have a fitted effect of over 50% in size; further: potency means the concentration at half of the fitted maximal effect
Outline: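 Cytotoxicity was read from cellular ATP (CellTiter-Glo luminescence) after 16 hr at 37 C with 1 uM doxycycline induction. The inducer was added 2 hr after compound transfer to Tet-on ROR gamma CHO cells.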

[7] = target: Nuclear receptor ROR-gamma (Homo sapiens) (UniProt P51449); assay: qHTS assay to identify small molecule antagonists of the retinoid-related orphan receptor gamma (ROR-gamma) signaling pathway (AID 1159521; further: nearly all actives have a fitted effect of over 50% in size; further: potency means the concentration at half of the fitted maximal effect)
Outline: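 Tet-on RORγ CHO cells carrying a ROR response element–luciferase reporter were pretreated with compounds for 2 h, then induced with 1 uM (final) doxycycline hyclate for 16 h at 37 C. Antagonism was read as decreased ONE-Glo luminescence.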

[8] = qHTS assay to identify small molecule agonists of the AP-1 signaling pathway - cell viability counter screen (AID 1159525; calls by dose curve; further: nearly all actives have a fitted effect of over 55% in size)
Outline: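 Luminescent ATP readout (Cell Titer Glo, 30 min RT), normalised to DMSO and tetra n-octyl ammonium bromide controls. Cells were ME-180 AP-1-bla in 0.5% dialyzed FBS Opti-MEM, with a 5 h, 37 °C compound exposure.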

[9] = qHTS assay to identify small molecule agonists of the AP-1 signaling pathway (AID 1159526; calls by dose curve)
[10] = target: Retinoic acid receptor RXR-alpha (Homo sapiens) (UniProt P19793); assay: qHTS assay to identify small molecule agonists of the RXR signaling pathway (AID 1159527; calls by dose curve; further: nearly all actives have a fitted effect of over 35% in size)
Retinoic acid receptor RXR-alpha (Homo sapiens), sequence (P19793 whole entry, looked up): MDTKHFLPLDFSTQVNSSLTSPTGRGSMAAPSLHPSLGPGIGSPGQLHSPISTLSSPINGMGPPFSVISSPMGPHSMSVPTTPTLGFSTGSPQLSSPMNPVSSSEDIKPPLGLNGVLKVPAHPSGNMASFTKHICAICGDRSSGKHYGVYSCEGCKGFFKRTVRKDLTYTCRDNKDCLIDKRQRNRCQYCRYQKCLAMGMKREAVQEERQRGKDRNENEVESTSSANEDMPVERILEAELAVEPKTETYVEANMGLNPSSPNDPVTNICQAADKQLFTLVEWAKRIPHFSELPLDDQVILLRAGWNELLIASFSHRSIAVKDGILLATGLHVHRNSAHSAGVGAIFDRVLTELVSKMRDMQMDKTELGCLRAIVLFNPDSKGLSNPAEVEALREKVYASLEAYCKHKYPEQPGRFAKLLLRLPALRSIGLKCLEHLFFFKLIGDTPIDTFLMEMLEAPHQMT
Outline: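 GeneBLAzer RXR-alpha-UAS-bla HEK 293T cells in medium with 2% charcoal-stripped FBS, pre-incubated 5 hr at 37 C, then exposed to compounds 16 hr. Beta-lactamase reporter read by FRET substrate, 2 hr room temperature, 460/530 nm emission.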

[11] = qHTS assay to identify small molecule agonists of the RXR signaling pathway - cell viability counter screen (AID 1159529)
Outline: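 RXR-alpha-UAS-bla HEK 293T cells in medium with 2% charcoal-stripped FBS were preincubated 5 hr, then exposed to compounds for 16 hr at 37 C. Viability was read as CellTiter-Glo luminescence after 30 min at room temperature.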

[12] = qHTS assay to identify small molecule antagonists of the retinoid acid receptor (RAR) signaling pathway - cell viability counter screen (AID 1159551); further: nearly all actives have a fitted effect of over 35% in size; further: potency means the concentration at half of the fitted maximal effect
Outline: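 C3RL4 cells were seeded overnight at 37 C, then treated with compounds plus 1 uM (final) retinol for 6 h at 37 C. Viability was read as ATP by CellTiter-Glo luminescence after 30 min at room temperature.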

[13] = qHTS assay to identify small molecule agonists of the NFkB signaling pathway - cell viability counter screen (AID 1159515; calls by dose curve; further: nearly all actives have a fitted effect of over 55% in size; further: potency means the concentration at half of the fitted maximal effect)
Outline: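 NFkB-bla ME-180 cells, 2,000/well, were plated overnight at 37 C, 5% CO2, then exposed to compounds in DMSO for 5 hr. After the bla FRET read, CellTiter-Glo was added to the same wells; luminescence was read after 30 min at room temperature.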

[14] = qHTS assay to identify small molecule antagonists of the retinoic acid receptor (RAR) signaling pathway (AID 1159552; further: nearly all actives have a fitted effect of over 50% in size; further: potency means the concentration at half of the fitted maximal effect)
Outline: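 RARE-luc C3RL4 cells; cpds + 1 uM (final) retinol, 6 hr, 37 C/5% CO2; luciferase reagent, 30 min RT, luminescence readout. Inhibitors of retinol-driven signal scored.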

[15] = qHTS assay to identify small molecule agonists of the retinoic acid receptor (RAR) signaling pathway (AID 1159553); further: potency means the concentration at half of the fitted maximal effect
Outline: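 C3RL4 cells carrying a RARE luciferase reporter were plated overnight at 37 C, then exposed to compounds in DMSO for 6 hr at 37 C and 5% CO2. Luminescence was read 30 min after luciferase reagent addition at room temperature.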

Measured: Potency

c1ccoc1
not listed: [13] | [14] | [15]
inactive: all other assays above

O=C(O)CC(Cl)C(=O)O (configuration not stated)
not listed: [4] | [5] | [15]
inactive: all other assays above

Cl/C=C\Cl
not listed: [4] | [5] | [11] | [12]
inactive: all other assays above

BrCCCCBr
not listed: [4] | [5] | [10] | [11]
inactive: all other assays above

CCOP(=S)(OCC)Oc1cc(Cl)c(Br)cc1Cl
inactive: [2] | [3] | [13] | [6] | [7] | [8] | [12] | [14]

COc1c(C(C)(C)C)cc([N+](=O)[O-])c(C)c1[N+](=O)[O-]
not listed: [9] | [10] | [13]
inactive: all other assays above

CCCCN=C=O
not listed: [4] | [5] | [6] | [15]
inactive: all other assays above

O=S1(=O)OC(c2cc(Br)c(O)c(Br)c2)(c2cc(Br)c(O)c(Br)c2)c2ccccc21
inactive: [2] | [3] | [9] | [11]
active: [13] 40 µM | [6] 7.91 µM | [7] 5.6 µM | [12] 19.9 µM | [14] 25 µM

CC1C(=O)C[C@]2(C(C)C)C[C@H]12 (some centres not stated)
not listed: [13] | [15]
inactive: all other assays above

CC(C)(Cl)[N+](=O)[O-]
not listed: [4] | [5] | [11]
inactive: all other assays above

O=C=Nc1ccc(Cl)cc1
active: [15] 24.3 µM
not listed: [1] | [2] | [10] | [11] | [13]
inactive: all other assays above

C/C(=C\c1ccccc1)[N+](=O)[O-]
inactive: [3] | [8] | [11] | [12]
active: [1] 24.5 µM | [13] 54.9 µM | [6] 27.3 µM | [7] 19.3 µM | [14] 30.6 µM

CCC(C)(NC(=O)c1cc(Cl)c(C)c(Cl)c1)C(=O)CCl (configuration not stated)
inactive: [3] | [13]
active: [1] 55.3 µM | [6] 21.8 µM | [7] 6.15 µM | [14] 4.89 µM

C[C@@H]1CC[C@H]2[C@@H](C)C(=O)O[C@@H]3O[C@@]4(C)CC[C@@H]1[C@]32OO4
active: [7] 0.237 µM
inactive: [1] | [2] | [3] | [13] | [8] | [9] | [12]

CCOP(O)OCC
not listed: [8] | [10] | [11] | [13] | [15]
inactive: all other assays above

O=C(Nc1ccccc1)Nc1cnns1
not listed: [5] | [8] | [10] | [13] | [15]
inactive: all other assays above

CCOC(=O)CBr
not listed: [2] | [4] | [13]
inactive: all other assays above

CNC(C)Cc1ccccc1OC (configuration not stated)
not listed: [4] | [8] | [13]
inactive: all other assays above

O=C(CBr)Nc1ccc(Cl)cc1C(=O)c1ccccc1F
active: [5] 23.9 µM
inactive: [1] | [2] | [3] | [6] | [7] | [8] | [12]

N#C/C(N)=C(/N)C#N
not listed: [6] | [11] | [13] | [15]
inactive: all other assays above

C[C@H]1CNCCc2ccc(Cl)cc21
not listed: [5] | [6] | [8] | [9] | [13]
inactive: all other assays above

O=C(CBr)c1ccccc1
not listed: [4] | [9] | [11] | [13] | [15]
inactive: all other assays above

CCOP(=O)(OCC)O/C(=C/Cl)c1ccc(Cl)cc1Cl
active: [7] 68.6 µM
inactive: [3] | [4] | [5] | [11] | [12] | [15]

O=[N+]([O-])c1cc(C(F)(F)F)cc([N+](=O)[O-])c1Cl
not listed: [4] | [11] | [13]
inactive: all other assays above

CC(=O)NC1CCSC1=O (configuration not stated)
not listed: [4] | [13] | [15]
inactive: all other assays above

Cn1cc[n+](C)c1 (tested in a mixture with another compound)
not listed: [4] | [13]
inactive: all other assays above

Cc1ccc2ccccc2c1
not listed: [6] | [13] | [14] | [15]
inactive: all other assays above

C=CCN1CC[C@]23c4c5ccc(O)c4O[C@H]2C(=O)CC[C@@]3(O)[C@H]1C5
not listed: [5] | [6] | [13] | [15]
inactive: all other assays above

CCO[C@H]1O[C@@H]2OC3(C)CC[C@H]4[C@H](C)CC[C@@H]([C@H]1C)[C@@]24OO3
not listed: [6] | [7] | [8] | [9] | [10] | [13]
inactive: all other assays above
